Reference: PubChem BioAssay (Tox21)
Results filed as inconclusive are left out. Entries that show only a call come without a potency. Active and inactive are the calls of the source. Unless noted, calls follow the shape of the dose curve; as a rule, active = well fitted curve in the direction sought with a large enough effect in the repeat runs; inconclusive = weak or mixed curves; inactive = no such curve, though single readings can be large; an effect the other way counts as inactive or inconclusive.

Assays:
[1] = qHTS assay to identify small molecule HDAC inhibitors (AID 1259364);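 also: wild-type HCT-116 cells with endogenous class I/II HDAC activity; top concentration of the series differs between compounds; nearly all actives have a fitted effect of over 45% in size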
Summary of the method: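 HCT-116 wt cells, 1,500/well, overnight attach. Compounds (DMSO) 2 h, 37 °C. HDAC-Glo I/II, 30 min RT. Luminescence.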

[2] = qHTS assay to identify small molecule HDAC inhibitors - cell viability counter screen (AID 1259365); also: series mostly up to about 92 µM; nearly all actives have a fitted effect of over 50% in size
Summary of the method: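 Cytotoxicity was gauged in wild-type HCT-116 cells after a brief 2hr treatment with DMSO-dissolved compounds at 37C and 5% CO2, using CellTiter-Glo luminescence developed for 30min at room temperature.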

[3] = qHTS assay to identify small molecule agonists of the sonic hedgehog signaling (Shh) pathway - cell viability counter screen (AID 1259366); also: nearly all actives have a fitted effect of over 50% in size; also: potency is read from the fitted curve at half-maximal effect
Summary of the method: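 Stable Gli1-Luc NIH/3T3 clone, 2,000 cells/well. Compound exposure 24hr at 37C. Read-out: CellTiter-Fluor fluorescence.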

[4] = qHTS assay to identify small molecule antagonists of the sonic hedgehog signaling (Shh) pathway - cell viability counter screen (AID 1259367); also: nearly all actives have a fitted effect of over 55% in size; also: potency is read from the fitted curve at half-maximal effect
Summary of the method: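 Conditioned medium drove Shh signaling in 3T3 Gli1-Luc cells exposed to compounds at 37C and 5% CO2. Viability was determined from CellTiter-Fluor fluorescence, with reagent incubated 1 hr after 23 hr of treatment.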

[5] = qHTS assay to identify small molecule antagonists of the sonic hedgehog signaling (Shh) pathway (AID 1259369; calls by dose curve; also: nearly all actives have a fitted effect of over 45% in size; also: potency is read from the fitted curve at half-maximal effect)
Summary of the method: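 Read-out is luminescence from a firefly luciferase gene controlled by the Gli1 response element, in 3T3Gli1-Luc cells pre-incubated 4hr then exposed to compounds and conditioned medium for 24hr.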

[6] = biological target: Estrogen receptor beta (Homo sapiens) (UniProt Q92731); assay: qHTS assay to identify small molecule agonists of the estrogen receptor beta (ER-beta) signaling pathway (AID 1259377; active = well fitted activation curve with a large enough effect in the signal ratio in the repeat runs, not every such curve was filed as active; the % refers to the signal ratio)
Summary of the method: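 Measured by fluorescence intensity from a B/G FRET beta-lactamase substrate (2 h, room temperature) in ER-beta-UAS-bla HEK293T cells treated with DMSO-dissolved compounds for 16 hr at 37C and 5% CO2.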

[7] = biological target: Estrogen receptor beta (Homo sapiens) (UniProt Q92731); assay: qHTS assay to identify small molecule antagonists of the estrogen receptor beta (ER-beta) signaling pathway (AID 1259378; active = well fitted inhibition curve with a large enough effect in the signal ratio in the repeat runs, not every such curve was filed as active; the % refers to the signal ratio)
Summary of the method: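 ER-beta-UAS-bla HEK293T (GripTite) cells in 2% charcoal-stripped FBS medium were preincubated 6 hr at 37C, dosed with compound, then stimulated with 1 nM E2 (final) for 16 hr; beta-lactamase reporter read by B/G FRET fluorescence after 2 hr substrate loading.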

[8] = qHTS assay to identify small molecule agonists of the androgen receptor (AR) signaling pathway in the presence of an antagonist - cell viability counter screen (AID 1259379);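 also: MDA-kb2 human breast cancer cells carrying an MMTV luciferase reporter; series mostly up to about 92 µM; nearly all actives have a fitted effect of over 25% in size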
Summary of the method: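 Each compound was tested at 15 concentrations on MDA-kb2 cells in the presence of 3.0uM nilutamide. Viability was measured by CellTiter-Fluor fluorescence after a 16 hr incubation at 37C in a CO2-free atmosphere.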

Sequence of Estrogen receptor beta (Homo sapiens) (Q92731 whole entry, looked up): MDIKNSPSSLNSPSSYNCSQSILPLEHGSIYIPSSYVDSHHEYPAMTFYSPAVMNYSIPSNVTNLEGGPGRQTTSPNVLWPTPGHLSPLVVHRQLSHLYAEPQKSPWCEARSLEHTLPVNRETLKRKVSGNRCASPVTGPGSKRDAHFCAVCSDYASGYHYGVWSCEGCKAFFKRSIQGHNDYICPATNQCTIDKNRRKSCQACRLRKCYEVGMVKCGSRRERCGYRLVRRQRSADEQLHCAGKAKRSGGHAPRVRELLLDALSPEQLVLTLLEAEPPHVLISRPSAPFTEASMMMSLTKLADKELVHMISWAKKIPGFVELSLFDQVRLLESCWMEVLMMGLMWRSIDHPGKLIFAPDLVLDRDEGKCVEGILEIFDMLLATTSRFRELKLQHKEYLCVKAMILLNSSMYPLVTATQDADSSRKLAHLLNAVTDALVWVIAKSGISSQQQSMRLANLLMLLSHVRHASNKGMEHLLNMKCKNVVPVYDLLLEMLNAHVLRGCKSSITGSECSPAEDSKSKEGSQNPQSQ

| SMILES | Potency [1] | Potency [2] | Potency [3] | Potency [4] | Potency [5] | outcome [6] | Potency [7] | Potency [8] |
| --- | --- | --- | --- | --- | --- | --- | --- | --- |
| O=C1CCC(=O)N1 | inactive | inactive | inactive | inactive | inactive | inactive | inactive | inactive |
| CC(c1cc(C(C)(C)C)cc(C(C)(C)C)c1O)c1cc(C(C)(C)C)cc(C(C)(C)C)c1O | inactive | inactive | inactive | inactive | inactive | inactive | inactive | inactive |
| C[C@H]1O[C@@H](O[C@H]2CC[C@@]3(C)[C@H](CC[C@@H]4[C@@H]3C[C@@H](O)[C@]3(C)[C@@H](C5=CC(=O)OC5)CC[C@]43O)C2)C[C@H](O)[C@@H]1O[C@H]1C[C@H](O)[C@H](O[C@H]2C[C@H](O)[C@H](O[C@@H]3O[C@H](CO)[C@@H](O)[C@H](O)[C@H]3O)[C@@H](C)O2)[C@@H](C)O1 | inactive | inactive | inactive | inactive | inactive |  |  |  |
| C1=CCCC1 | inactive | inactive | inactive | inactive | inactive |  |  | inactive |
| O=C1OC(O)C(C(Cl)Cl)=C1Cl (centres undefined) | inactive | inactive | 44.6 µM (active) | 25.1 µM (active) | 5 µM (active) | inactive |  |  |
| Clc1ccc2c(Cl)ccnc2c1 | inactive | inactive | inactive | inactive | inactive | inactive |  | inactive |
| C/C=C/C(=O)OCC(C)C | inactive | inactive | inactive | inactive | inactive | inactive |  | inactive |
| c1ccc(-c2ccccc2-c2ccccc2)cc1 | inactive | inactive |  | 43.3 µM (active) | 15.4 µM (active) |  |  | inactive |
| O=C1OCc2ccccc21 | inactive | inactive | inactive | inactive | inactive | inactive |  | inactive |
